About 83,000 compounds went through this panel and 20% of them were active in at least one assay; those are over-represented in the sample as a whole.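 Interpretation: 100, growth as untreated; towards 0, rising growth inhibition; 0, no net growth; 0 to -100, cell death. Compounds scoring below 10 were considered active.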 A number with no mark means an inactive call. Active and inactive are the calls of the source.

Experiment in all cases: NCI-60 one-dose screen, 48 h (100 = growth as untreated, 0 = no growth, -100 = all killed)
Common to all, as to settings: 10 µM unless noted

In experiment [1] the test system is SK-MEL-2 melanoma.
Experiment [2] deals with EKVX NSCLC.
The subject of experiment [3] is SN12C renal.
Experiment [4] deals with UO-31 renal.
Experiment [5] has as its system TK-10 renal.
The subject of experiment [6] is ACHN renal.
For experiment [7], the system named is CAKI-1 renal.
Experiment [8] has as its system A498 renal.
The test system of experiment [9] is CCRF-CEM leukemia.
Experiment [10] has as its system MOLT-4 leukemia.
The test system of experiment [11] is SR leukemia.
The subject of experiment [12] is RPMI-8226 leukemia.
In experiment [13] the test system is OVCAR-8 ovarian.
For experiment [14], the system named is OVCAR-5 ovarian.
Experiment [15] has as its system OVCAR-4 ovarian.
In experiment [16] the test system is SK-OV-3 ovarian.
Experiment [17] concerns IGROV1 ovarian.
In experiment [18] the test system is OVCAR-3 ovarian.
The test system of experiment [19] is HS 578T breast.
Experiment [20] concerns NCI/ADR-RES ovarian.

In the case of `Cc1ccc(NC(=O)/C=C/c2ccccc2)c(C(N)=O)c1`, the growth was 67% in [1]; 64.1% in experiment [2]; 53.1% in [3]; 46.7% in experiment [4]; 92.9% in experiment [5]; 57.7% in experiment [6]. Besides, the growth is 6.55% (active) in experiment [7]; 53.8% in [8]; 7.23% (active) in experiment [9]; 30.7% in experiment [10]; -23.3% (active) in experiment [11]; 23.2% in experiment [12]. Moreover, the growth was 55.1% in [13]; 51.8% in experiment [14]; 31.4% in [15]; 2.6% (active) in experiment [16]; 91.4% in experiment [17]; -25.8% (active) in experiment [18]. Further, the growth is -3.46% (active) in experiment [19] and 24.7% in [20].
`O=C1c2cccc3cccc(c23)C(=O)N1CCCCCN1CCN(CCCCCOc2ccc(-c3nc4ccc(N5CCOCC5)cc4[nH]3)cc2)CC1`: the growth in experiment [1] was 87.4%; in experiment [2], 105%; in experiment [3], 108%; in experiment [4], 4.03% (active); in [5] it was 106%; in [6], 111%. The growth in [7] is 59.4%; in experiment [8], 117%; in experiment [9], -17.9% (active); in experiment [10], -54.4% (active); in [11], -44.1% (active); in experiment [12] it was -59% (active). The growth in [13] is 10.6%; in [14] it was 158%; in [15], 83.2%; in experiment [16], 135%; in experiment [17], 44.3%; in experiment [18] it was 105%. In addition, the growth in experiment [19] was 107%; in experiment [20], 25.9%.
As for `COc1cc(-c2ccc3c(c2)NC(=O)/C3=C\c2ccc[nH]2)ccc1O`, the growth in experiment [1] is 31.4%; in experiment [2], 35.6%; in experiment [3], 27.5%; in experiment [4] it was 14.5%; in [5], 35.7%; in experiment [6] it was 11.6%. For the same compound, the growth in [7] was 11.2%; in experiment [8] it was 64%; in [9], 12.3%; in experiment [10], 10.3%; in experiment [11], 8.9% (active); in experiment [12], 6.57% (active). Further, the growth was 18.5% in experiment [13]; 48.2% in experiment [14]; 52.4% in experiment [15]; 30.7% in [16]; 26.3% in experiment [17]; 9.59% (active) in [18]. Besides, the results for the growth in experiment [19] and in experiment [20] were 53.9% and 12.7%, respectively.
Consider `O=C1Nc2cc(-c3ccc(O)cc3)ccc2/C1=C/c1ccc[nH]1`, for which the growth in experiment [1] was 2.16% (active); in [2] it was 12%; in experiment [3], 13.6%; in experiment [4] it was -3.39% (active); in [5], 17.7%; in experiment [6], 4.81% (active). For the same compound, the growth is 2.43% (active) in experiment [7]; -3.08% (active) in experiment [8]; 6% (active) in [9]; 7.4% (active) in experiment [10]; 5.01% (active) in [11]; 3.47% (active) in [12]. The growth in experiment [13] is 12.3%; in experiment [14] it was 19%; in [15], 26.3%; in experiment [16], 8.32% (active); in experiment [17], 13%; in experiment [18] it was 4.63% (active). Besides, the growth was 18.1% in experiment [19] and -1.85% (active) in experiment [20].
On to `O=C(CCN1C(=O)/C(=C/c2ccc(Cl)cc2)SC1=S)NCCCN1CCOCC1`, for which the growth in [1] was 106%; in experiment [2], 90.9%; in experiment [3], 98.5%; in experiment [4], 84.9%; in [5] it was 110%; in experiment [6] it was 91.4%. The growth is 94.4% in [7]; 106% in [8]; 103% in experiment [9]; 102% in experiment [10]; 102% in experiment [11]; 103% in experiment [12]. The growth in experiment [13] is 92.4%; in [14], 103%; in experiment [15], 102%; in experiment [16] it was 88.2%; in experiment [17], 110%; in experiment [18] it was 105%. Also, the growth was 90.9% in experiment [19] and 98.9% in [20].
Take `O=C(/C=C/c1cc(CN2CCOCC2)c(O)c2ncccc12)c1cc(CN2CCOCC2)c(O)c2ncccc12`: the growth is 20.7% in experiment [1]; 23.5% in experiment [2]; 26.1% in experiment [3]; 11.1% in experiment [4]; 22.1% in experiment [5]; 9.19% (active) in [6]. Moreover, the growth in experiment [7] is 14.1%; in experiment [8], 32.4%; in experiment [9], 26.9%; in experiment [10], 31.1%; in experiment [11], 8.01% (active); in experiment [12] it was 6.02% (active). Besides, the growth was 15.2% in experiment [13]; 28.3% in [14]; 30.3% in [15]; -21.8% (active) in experiment [16]; 15.4% in [17]; 23.6% in experiment [18]. Moreover, the values for the growth in experiment [19] and in [20] were 27.1% and 21.4%, respectively.
As for `CN1CCN(CCCOc2cccc3nc(Nc4cc(Cl)cc(Cl)c4)ccc23)CC1`, the growth was 86.9% in experiment [1]; 26.6% in [2]; 36.1% in [3]; -15.8% (active) in experiment [4]; 71.9% in [5]; -5.36% (active) in [6]. Further, the growth is 30.7% in experiment [7]; 23.8% in experiment [8]; -40.7% (active) in experiment [9]; -47.7% (active) in experiment [10]; -30.2% (active) in experiment [11]; -14.8% (active) in experiment [12]. In addition, the growth was 51.4% in experiment [13]; 3.71% (active) in experiment [14]; 42.7% in [15]; 90.2% in [16]; 42.8% in experiment [17]; 26.3% in experiment [18]. In addition, the results for the growth in experiment [19] and in experiment [20] were 37.5% and 6.46% (active), respectively.

These data come from PubChem BioAssay (NCI).
